# From PubChem BioAssay
# CYP2C9 act – increases human cytochrome P450 2C9 activity; P11712; recombinant CYP2C9, luciferin-H conversion, luminescence; hits give high values; factor 1 = untreated enzyme, 0 = blocked; activation factor at 5 µM; hit rate 1.4% among 96,000;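 active means activation factor of 2 or more for CYP2C9 at a 5 µM dose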;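 further: 0 = sulfaphenazole-blocked wells and 1 = vehicle-only wells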
# Target sequence (P11712 whole entry, looked up): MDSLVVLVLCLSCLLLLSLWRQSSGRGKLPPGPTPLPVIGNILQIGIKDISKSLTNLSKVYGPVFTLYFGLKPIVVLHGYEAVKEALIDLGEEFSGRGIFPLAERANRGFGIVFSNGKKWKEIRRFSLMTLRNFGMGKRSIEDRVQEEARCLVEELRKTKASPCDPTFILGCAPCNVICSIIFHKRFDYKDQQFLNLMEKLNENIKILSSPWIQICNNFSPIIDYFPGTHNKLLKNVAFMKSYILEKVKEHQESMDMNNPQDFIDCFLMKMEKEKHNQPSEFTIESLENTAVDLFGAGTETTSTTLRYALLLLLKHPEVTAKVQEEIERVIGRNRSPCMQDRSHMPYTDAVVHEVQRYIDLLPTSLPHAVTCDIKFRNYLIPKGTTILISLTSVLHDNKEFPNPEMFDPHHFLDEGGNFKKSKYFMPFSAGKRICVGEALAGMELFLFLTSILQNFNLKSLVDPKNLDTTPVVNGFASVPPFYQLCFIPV
# sEH activator – increases human soluble epoxide hydrolase activity | AID 717 | purified human sEH enzymatic activity, activator screen | activation, % at 2 µM | P34913 | hit rate 0.04% among 91,000; in the data active means activation above about 37%
# CYP2C19 activ – cytochrome P450 2C19 (human) activation; P33261; recombinant CYP2C19, luciferin-H EGE luminescence; hits give high values; 0 = fully inhibited enzyme, 1 = untreated enzyme; activation factor at 5 µM; 96,000 tested, under 10 active; AID 1025;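 active means activation factor of at least 2 at 5 µM in the primary screen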;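 further: 0 = wells with 2.5 mM tranylcypromine and 1 = vehicle-only wells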
# CYP2C9 inh – inhibitors of human CYP2C9. P11712. CYP2C9 Supersomes, luciferin-H conversion, luminescence. inhibition, % at 5 µM. hit rate 20% among 96,000;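 active means blocking of liver enzyme CYP2C9 beyond about 50% at 5 µM, limit read from the data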
# CYP2C19 inh – inhibitors of human CYP2C19 | CYP2C19 Supersomes, luciferin-H EGE luminescence, 30 min | inhibition, % at 5 µM | hit rate 21% among 96,000;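 active means CYP2C19 inhibition above a set limit at 5 µM in the primary screen, cut at about 50% in these data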;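 further: plate controls were negative control wells for no effect and 2.5 mM tranylcypromine positive control for full effect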
# sEH inhibitor – blocks human soluble epoxide hydrolase activity; P34913; recombinant human sEH enzymatic activity assay; inhibition, % at 2 µM; hit rate 0.34% among 91,000; in the data active means inhibition above about 80%
# Active calls of the source: *; / = no result given. An excerpt weighted towards active compounds, which were near 27% of everything screened.
SMILES,CYP2C9 act,sEH activator,CYP2C19 activ,CYP2C9 inh,CYP2C19 inh,sEH inhibitor
CC(Cc1ccccc1)[n+]1cc(/N=C(\[O-])N(C)C)on1 (stereo not given),0.8,-6,1,20,-3,6
CC(C)OCCCNC(=O)c1c(N)n(Cc2cccs2)c2nc3ccccc3nc12,0.1,/,0.9,91*,14,/
Cc1ccc(C2C(S(C)(=O)=O)=C(O)C(=O)N2c2ccccc2)cc1 (stereo not given) (tested in a mixture with another compound),1.1,/,1,-8,-3,/
CC12CN3CC(C)(CN(C1)C31CCOCC1)C2=O,/,1,/,/,/,4
Cc1cc(OCC(=O)O)c2c3c(c(=O)oc2c1)CCCC3,0.9,8,1,9,1,-3
O=C(CNS(=O)(=O)c1cccs1)N1CCC2(CC1)OCCO2,1.1,-3,0.5,-10,52*,3
COc1cccc(Oc2c(C)oc3cc(OC(=O)N(C)C)ccc3c2=O)c1,0.6,7,0.2,42,85*,-8
O=C(COc1ccc2ccccc2c1)N1CCN(Cc2c[nH]c3ccccc23)CC1,0.8,2,0.8,22,19,-5
O=C1NCCN2CCCC12 (stereo not given),1.1,/,1.1,-8,-10,/
O=c1cccc2n1CC1CC2CN(c2ncnc3c2cnn3-c2ccc(Cl)cc2)C1 (stereo not given),0.9,/,1.1,12,-15,/
Cc1cccc(N2C(=O)NC(=O)C3(Cc4cc(C)ccc4N(C)C3)C2=O)c1 (stereo not given),0.4,10,0.9,63*,13,-10
CCCCn1c(O)c(C(CC)=NCc2ccc3c(c2)OCO3)c(=O)[nH]c1=O,0.2,8,0.3,82*,74*,-10
Cc1oc2ccc(OC(=O)N(C)C)cc2c1C(=O)OC(C)C,0.4,4,0.2,65*,78*,0
NC(=O)CN1CC(c2ccccc2)CC1=O (stereo not given),1.2,16,1,-17,-3,-15
CCOC(=O)N1CCN(C(C)C(=O)c2c[nH]c3ccccc23)CC1 (stereo not given),0.2,13,0.1,84*,92*,-15
Cn1c(=O)n(CC(=O)N2CCC3(CC2)OCCO3)c(=O)c2ccccc21,1.1,/,0.7,-6,34,/
CCOC(=O)c1c(N)n(Cc2ccc(OC)cc2)c2nc3ccccc3nc12,0.7,-15,0.9,32,13,16
Oc1ccc(C2NCc3ccccc3-n3cccc32)cc1Cl (stereo not given),0.1,-1,0,89*,98*,0
COc1ccc2c(c1)CC1(CN2C)C(=O)NC(=O)N(c2ccc(C)cc2)C1=O (stereo not given),0.4,6,0.9,62*,14,-6
OC12Oc3ccccc3C=C1N1CCC2CC1 (stereo not given),1.1,-11,0.9,-15,8,10
COC(=O)c1cc(C(O)(C(=O)OC)C(F)(F)F)c(/N=C/N(C)C)s1 (stereo not given),0.3,14,0.2,73*,83*,-14
Cc1sc2c(c1C)C(c1ccc(C(C)(C)C)cc1)=NCC(=O)N2CC(=O)Nc1nccs1,0.7,-1,0.9,28,10,3
c1cncc(C2CCCCN2Cc2ccc3c(c2)OCO3)c1 (stereo not given),0.8,-17,0,20,97*,17
O=S(=O)(c1ccccc1)N1CCCCC1c1cccnc1 (stereo not given),0.9,-7,0.5,6,52*,6
COC(=O)CCCNC(=O)CN1CC(c2ccccc2)CC1=O (stereo not given),1.1,4,1.2,-7,-20,-6
CCOP(=S)(OCC)SCC(=O)NC(C(=O)O)C(C)C (stereo not given),0.1,27,0.9,92*,7,-29
CCOC(=O)C(O)(c1cn(C)c2ccccc12)C(F)(F)F (stereo not given),2.6*,-8,0.9,-164,9,8
O=c1[nH]c(=O)n(CCC2=CCCCC2)c(O)c1C=Nc1cccc(F)c1,1.1,5,0.9,-12,5,-3
CC(=NCc1cccnc1)c1c(O)n(-c2ccccc2C)c(=O)[nH]c1=O,0.4,-4,0.2,60*,84*,5
CCC(=NCc1ccco1)c1c(O)n(C2CCCCC2)c(=O)[nH]c1=O,0.5,10,0,51*,96*,-8
